Compound in this assay: Cc1ccc(-c2ccc3c(ccc4sc5c(c43)NC[C@@H](C)NC5=O)n2)cn1
In words: kinase activity remaining relative to vehicle control; higher = less inhibition. How it is done:
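In vitro radiometric kinase profiling of the MK2 inhibitor PF-3644022 at 0.1, 1 and 10 µM against a panel of kinases (MRC International Centre for Kinase Profiling, Dundee). Read-out is % kinase activity remaining relative to the vehicle control, mean of n=2.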

UniProt Q13177, sequence (Q13177 whole entry, looked up): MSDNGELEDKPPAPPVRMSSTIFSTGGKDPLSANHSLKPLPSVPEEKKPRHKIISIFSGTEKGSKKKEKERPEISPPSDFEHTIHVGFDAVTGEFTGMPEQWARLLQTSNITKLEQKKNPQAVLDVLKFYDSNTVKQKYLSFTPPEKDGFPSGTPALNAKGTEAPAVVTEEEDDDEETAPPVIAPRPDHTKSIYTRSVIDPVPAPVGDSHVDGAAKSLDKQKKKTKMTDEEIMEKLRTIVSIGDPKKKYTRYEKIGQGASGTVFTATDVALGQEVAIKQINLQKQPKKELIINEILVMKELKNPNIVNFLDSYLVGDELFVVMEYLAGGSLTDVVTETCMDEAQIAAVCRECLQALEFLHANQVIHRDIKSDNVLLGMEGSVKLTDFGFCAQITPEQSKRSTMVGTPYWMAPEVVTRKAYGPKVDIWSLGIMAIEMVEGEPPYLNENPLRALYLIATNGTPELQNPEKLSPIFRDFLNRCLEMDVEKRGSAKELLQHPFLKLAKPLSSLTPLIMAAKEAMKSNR
UniProt Q9Y6E0, sequence (Q9Y6E0 whole entry, looked up): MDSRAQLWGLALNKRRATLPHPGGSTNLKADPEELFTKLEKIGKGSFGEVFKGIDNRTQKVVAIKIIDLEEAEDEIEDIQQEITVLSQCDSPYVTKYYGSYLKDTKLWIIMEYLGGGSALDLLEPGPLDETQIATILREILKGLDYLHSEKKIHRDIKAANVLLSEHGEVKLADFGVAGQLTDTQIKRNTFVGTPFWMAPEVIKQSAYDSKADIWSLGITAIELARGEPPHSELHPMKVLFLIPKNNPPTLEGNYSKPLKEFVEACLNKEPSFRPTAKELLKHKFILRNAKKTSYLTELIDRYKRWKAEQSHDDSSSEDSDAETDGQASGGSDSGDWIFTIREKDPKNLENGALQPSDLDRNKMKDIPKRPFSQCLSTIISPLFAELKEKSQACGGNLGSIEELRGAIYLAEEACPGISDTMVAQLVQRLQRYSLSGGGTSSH
UniProt P80192, sequence (P80192 whole entry, looked up): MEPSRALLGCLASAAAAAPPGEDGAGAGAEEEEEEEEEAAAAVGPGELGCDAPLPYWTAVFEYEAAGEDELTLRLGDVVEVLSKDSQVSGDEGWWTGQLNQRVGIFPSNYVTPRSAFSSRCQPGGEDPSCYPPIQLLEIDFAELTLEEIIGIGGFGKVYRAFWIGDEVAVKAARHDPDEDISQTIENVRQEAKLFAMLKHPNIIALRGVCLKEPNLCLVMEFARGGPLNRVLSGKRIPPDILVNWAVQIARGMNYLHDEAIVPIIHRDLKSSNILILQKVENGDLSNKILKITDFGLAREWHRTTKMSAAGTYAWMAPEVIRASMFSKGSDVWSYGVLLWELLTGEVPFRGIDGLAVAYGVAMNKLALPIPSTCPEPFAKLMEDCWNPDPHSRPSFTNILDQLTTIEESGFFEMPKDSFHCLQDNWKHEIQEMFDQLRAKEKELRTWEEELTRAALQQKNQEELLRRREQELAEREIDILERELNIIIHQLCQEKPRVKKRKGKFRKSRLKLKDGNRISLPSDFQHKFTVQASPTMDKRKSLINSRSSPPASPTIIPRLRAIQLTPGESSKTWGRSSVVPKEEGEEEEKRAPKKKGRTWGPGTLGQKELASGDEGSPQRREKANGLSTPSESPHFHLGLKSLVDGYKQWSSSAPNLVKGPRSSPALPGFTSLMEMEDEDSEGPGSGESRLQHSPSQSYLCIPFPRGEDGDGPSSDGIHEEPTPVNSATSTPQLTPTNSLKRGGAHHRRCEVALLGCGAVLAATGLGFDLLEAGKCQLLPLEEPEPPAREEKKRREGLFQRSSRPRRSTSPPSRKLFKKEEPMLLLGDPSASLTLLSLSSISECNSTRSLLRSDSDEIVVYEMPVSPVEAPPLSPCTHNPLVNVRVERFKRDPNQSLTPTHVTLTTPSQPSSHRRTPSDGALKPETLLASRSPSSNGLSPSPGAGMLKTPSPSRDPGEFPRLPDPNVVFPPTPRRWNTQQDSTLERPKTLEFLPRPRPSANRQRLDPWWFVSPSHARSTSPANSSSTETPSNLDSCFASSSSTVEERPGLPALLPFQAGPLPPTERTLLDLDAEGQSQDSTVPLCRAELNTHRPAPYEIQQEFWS
UniProt P14616, sequence (P14616 whole entry, looked up): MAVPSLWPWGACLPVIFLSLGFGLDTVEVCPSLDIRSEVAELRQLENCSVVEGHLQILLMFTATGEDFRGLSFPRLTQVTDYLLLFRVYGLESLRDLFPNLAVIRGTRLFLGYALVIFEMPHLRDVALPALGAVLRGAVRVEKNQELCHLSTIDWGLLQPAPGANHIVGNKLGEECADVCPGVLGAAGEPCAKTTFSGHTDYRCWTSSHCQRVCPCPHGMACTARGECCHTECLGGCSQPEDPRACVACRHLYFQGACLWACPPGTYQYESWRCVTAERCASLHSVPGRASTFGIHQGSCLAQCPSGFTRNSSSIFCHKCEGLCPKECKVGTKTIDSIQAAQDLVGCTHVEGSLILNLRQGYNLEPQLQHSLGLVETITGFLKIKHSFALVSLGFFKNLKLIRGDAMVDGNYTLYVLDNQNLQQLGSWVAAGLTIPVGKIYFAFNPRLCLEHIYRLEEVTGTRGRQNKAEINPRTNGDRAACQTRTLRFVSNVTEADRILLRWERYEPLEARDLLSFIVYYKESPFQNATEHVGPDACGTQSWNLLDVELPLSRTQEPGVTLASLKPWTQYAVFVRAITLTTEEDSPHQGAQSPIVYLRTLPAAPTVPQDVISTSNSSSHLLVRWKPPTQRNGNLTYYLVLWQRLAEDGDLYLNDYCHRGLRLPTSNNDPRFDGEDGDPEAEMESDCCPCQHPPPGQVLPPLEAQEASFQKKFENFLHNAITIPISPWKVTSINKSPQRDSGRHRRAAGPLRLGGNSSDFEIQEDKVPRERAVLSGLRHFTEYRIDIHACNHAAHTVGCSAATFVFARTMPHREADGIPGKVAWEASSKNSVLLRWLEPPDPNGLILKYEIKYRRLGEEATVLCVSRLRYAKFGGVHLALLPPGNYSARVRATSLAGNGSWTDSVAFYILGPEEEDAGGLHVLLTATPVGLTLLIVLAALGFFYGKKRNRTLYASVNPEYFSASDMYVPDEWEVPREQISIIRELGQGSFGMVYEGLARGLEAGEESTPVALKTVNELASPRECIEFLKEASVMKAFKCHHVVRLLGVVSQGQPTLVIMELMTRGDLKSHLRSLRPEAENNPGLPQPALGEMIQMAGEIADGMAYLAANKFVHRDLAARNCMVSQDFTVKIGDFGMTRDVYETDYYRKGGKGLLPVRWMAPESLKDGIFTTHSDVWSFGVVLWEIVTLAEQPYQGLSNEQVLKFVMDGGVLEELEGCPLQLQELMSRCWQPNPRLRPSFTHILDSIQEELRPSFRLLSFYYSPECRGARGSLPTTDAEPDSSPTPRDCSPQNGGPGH
UniProt P49760, sequence (P49760 whole entry, looked up): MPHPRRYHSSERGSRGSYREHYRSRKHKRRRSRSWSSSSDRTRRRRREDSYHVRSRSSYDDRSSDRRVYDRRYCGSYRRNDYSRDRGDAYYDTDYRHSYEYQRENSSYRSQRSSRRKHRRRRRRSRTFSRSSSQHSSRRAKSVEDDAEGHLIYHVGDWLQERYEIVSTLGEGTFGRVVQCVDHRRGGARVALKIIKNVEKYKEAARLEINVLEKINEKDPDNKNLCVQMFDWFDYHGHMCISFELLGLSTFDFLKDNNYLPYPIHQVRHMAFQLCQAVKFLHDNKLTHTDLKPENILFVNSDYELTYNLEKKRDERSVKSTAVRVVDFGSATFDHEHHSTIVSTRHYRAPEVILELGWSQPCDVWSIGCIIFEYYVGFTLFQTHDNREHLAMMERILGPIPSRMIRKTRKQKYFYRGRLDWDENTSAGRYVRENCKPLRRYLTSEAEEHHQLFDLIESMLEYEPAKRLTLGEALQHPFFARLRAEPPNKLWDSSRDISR
UniProt Q8TD08, sequence (Q8TD08 whole entry, looked up): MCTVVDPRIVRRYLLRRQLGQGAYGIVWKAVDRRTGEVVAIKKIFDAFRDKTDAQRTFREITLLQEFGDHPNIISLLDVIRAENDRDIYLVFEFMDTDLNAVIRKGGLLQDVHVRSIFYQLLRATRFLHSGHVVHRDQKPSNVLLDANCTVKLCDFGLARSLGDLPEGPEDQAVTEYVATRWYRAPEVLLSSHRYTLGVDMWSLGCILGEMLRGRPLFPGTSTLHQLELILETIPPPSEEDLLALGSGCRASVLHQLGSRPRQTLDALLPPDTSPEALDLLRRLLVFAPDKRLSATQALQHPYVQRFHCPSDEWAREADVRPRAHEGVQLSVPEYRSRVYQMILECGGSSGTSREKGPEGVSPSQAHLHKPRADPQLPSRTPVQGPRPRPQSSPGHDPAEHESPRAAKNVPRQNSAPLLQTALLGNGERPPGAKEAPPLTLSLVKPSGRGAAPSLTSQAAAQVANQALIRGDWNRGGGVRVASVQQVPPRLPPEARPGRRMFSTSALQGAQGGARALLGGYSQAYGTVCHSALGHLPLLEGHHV

Take MLK1 (UniProt P80192): the kinase activity remaining reads like this: (inhibitor concentration 0.1 µM) 99%; (inhibitor concentration 1 µM) 95%; (inhibitor concentration 10 µM) 60%.
Turning to PKB alpha (UniProt P31749), the kinase activity remaining reads like this: (inhibitor concentration 0.1 µM) 109%; (inhibitor concentration 1 µM) 97%; (inhibitor concentration 10 µM) 98%.
With IRR (UniProt P14616), the kinase activity remaining runs as follows: (inhibitor concentration 0.1 µM) 99%; (inhibitor concentration 1 µM) 79%; (inhibitor concentration 10 µM) 53%.
For MST3 (UniProt Q9Y6E0) the same measures were 118%, 109% and 108%.
For PKA, the kinase activity remaining reads like this: (inhibitor concentration 0.1 µM) 109%; (inhibitor concentration 1 µM) 119%; (inhibitor concentration 10 µM) 108%.
For SYK (UniProt P43405), in that order: 94%, 98% and 82%.
For OSR1 (UniProt Q8TAX0), in that order: 113%, 112% and 118%.
For TAK1, in that order: 113%, 109% and 70%.
Regarding PAK2 (UniProt Q13177), the kinase activity remaining (inhibitor concentration 0.1 µM) came to 102%, the kinase activity remaining (inhibitor concentration 1 µM) was 103% and the kinase activity remaining (inhibitor concentration 10 µM) was found to be 93%.
Regarding IKK beta, the kinase activity remaining (inhibitor concentration 0.1 µM) is 115%, the kinase activity remaining (inhibitor concentration 1 µM) was found to be 109% and the kinase activity remaining (inhibitor concentration 10 µM) came out at 101%.
For PKB beta (UniProt P31749), in that order: 100%, 90% and 69%.
For CLK2 (UniProt P49760), in that order: 86%, 43% and 9%.
On to ERK8 (UniProt Q8TD08), for which the kinase activity remaining worked out at 96% (inhibitor concentration 0.1 µM), 79% (inhibitor concentration 1 µM) and 38% (inhibitor concentration 10 µM).
Consider WNK1 (UniProt Q9H4A3), for which the kinase activity remaining (inhibitor concentration 0.1 µM) was 113%, the kinase activity remaining (inhibitor concentration 1 µM) worked out at 108% and the kinase activity remaining (inhibitor concentration 10 µM) was found to be 119%.

Values taken from the supplement of paper PMC6378613.
